From PubChem BioAssay
A number with no mark means an inactive call. The rule behind the calls is not given here.

Biological target: Pantothenate synthetase (Mycobacterium tuberculosis (strain ATCC 25618 / H37Rv)) (UniProt P9WIL5)
Assay: Coupled enzyme confirmation of inhibitors against recombinant Mtb PanC (AID 375);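 note: 0% = full reaction with vehicle and 100% = no enzyme background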
Conditions: coupled enzyme assay; at 10 µM, stronger effect = higher value

Sequence of Pantothenate synthetase (Mycobacterium tuberculosis (strain ATCC 25618 / H37Rv)) (P9WIL5 whole entry, looked up): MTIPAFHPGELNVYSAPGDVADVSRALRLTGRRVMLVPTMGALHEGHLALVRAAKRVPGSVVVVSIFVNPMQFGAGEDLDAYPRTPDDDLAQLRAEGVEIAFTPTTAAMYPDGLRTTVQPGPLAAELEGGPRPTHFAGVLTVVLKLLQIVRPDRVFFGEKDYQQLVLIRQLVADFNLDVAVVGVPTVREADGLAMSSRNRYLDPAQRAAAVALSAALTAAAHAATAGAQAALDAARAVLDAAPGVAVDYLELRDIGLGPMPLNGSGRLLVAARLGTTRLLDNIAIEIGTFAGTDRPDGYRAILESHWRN

| Structure (SMILES) | inhibition [%] |
| --- | --- |
| N[C@@H](Cc1cc(I)c(Oc2ccc(O)c(I)c2)c(I)c1)C(=O)O | 0 |
| COc1cc2c(cc1OC)-c1nnc(-c3cccs3)n1C(C)(C)C2 | 0 |
| CCCSC1=C(C#N)C(c2cc(OC)ccc2OC)CC(=O)N1 (stereo not given) | 14 |
| CCc1ccc(NC(=O)CS(=O)CC(=O)NC(C)CCc2ccco2)cc1 (stereo not given) | 2 |
| CCCNS(=O)(=O)c1ccc(OCC(=O)NCc2ccco2)cc1 | 2 |
| Cc1cc(NCCCn2ccnc2)n2c(nc3ccccc32)c1C#N | 0 |
| O=S(=O)(NCC1CCCO1)c1ccc(S(=O)(=O)N2CCc3ccccc3C2)cc1 (stereo not given) | 5 |
| CC(C)OC(=O)c1cccc(C(=O)O)n1 | 4 |
| CCCC(OC(=O)CN1C(=O)COc2ccccc21)C(=O)NC1CCCC1 (stereo not given) | 0 |
| Cc1ccc(C2CC(c3ccc(C)cc3)n3nc(N)nc3N2)cc1 (stereo not given) | 5 |
| CCOc1ccc(N(C(C)=O)C2C=CS(=O)(=O)C2)cc1 (stereo not given) | 0 |
| Cc1cc(C)nc(/N=C2\NC(=O)CC(C(=O)O)N2c2ccc(Cl)cc2)n1 (stereo not given) | 0 |
| CCn1c(SCC(=O)Nc2cc(C)ccc2C)nc2c(c1=O)SC(C)C2 (stereo not given) | 0 |
| Cc1ccccc1NC(=O)CSc1nnc(Cc2cccn2C)n1-c1ccc(F)cc1 | 0 |
| COc1ccc(CCN2CC(O)=C(c3nc4ccccc4c(=O)[nH]3)C2=N)cc1OC | 0 |
| Cc1cccc(NC(=O)c2ccccc2O)c1C | 0 |
| CCOC(=O)N1CCN(C(=O)COc2ccc(S(=O)(=O)NC(C)C)cc2)CC1 | 0 |
| C/C=C/c1ccc(OCCn2cncn2)c(OC)c1 | 0 |
| O=C(C1CCN(S(=O)(=O)c2cccc3cccnc23)CC1)N1CCN(C2CCCCC2)CC1 | 0 |
| O=C(CCCCCn1c(=S)[nH]c2cc3c(cc2c1=O)OCO3)N1CCN(Cc2ccccc2)CC1 | 1 |

| Structure (SMILES) | inhibition [%] |
| --- | --- |
| Cc1cc(C)cc(N(CC(=O)NC2CCC(C)CC2)S(=O)(=O)c2c(C)noc2C)c1 (stereo not given) | 0 |
| COC(=O)Cc1cc(=O)n(-c2ccccc2)[nH]1 | 0 |
| O=C(Nc1ccccc1C(=O)N1CCOCC1)C1CCC(=O)N1C1CCCC1 (stereo not given) | 1 |
| N#CC(C(=O)NCCc1ccccc1)c1nc2ccccc2nc1N1CCOCC1 (stereo not given) | 0 |
| O=C(Nc1ccc(CN2CCCCC2)cc1)c1ccc2c(c1)OCO2 | 3 |
| O=C(c1ccco1)N1CCN(C(=O)c2cc3c(s2)-c2ccccc2OC3)CC1 | 11 |
| O=C1CC(c2ccccc2)Cc2nc(N3CCc4ccccc43)ncc21 (stereo not given) | 1 |
| CCOC(=O)N1CCC(NC(=O)Cc2ccc(-n3c(=O)[nH]c4ccccc4c3=O)cc2)CC1 | 3 |
| Cc1cccc(C2CC(c3ccccc3)Nc3nc(N)nn32)c1 (stereo not given) | 0 |
| COc1ccc(C(O)C(CN2CCOCC2)c2ccccc2)cc1F (stereo not given) | 2 |
| CC1(C(=O)CSc2nc3ccccc3s2)CCC(=O)O1 (stereo not given) | 0 |
| CCSc1nnc(NC(=O)c2ccccn2)s1 | 1 |
| CSc1nnc(-c2ccc(NC(=O)CCc3ccccc3)cc2)n1C | 0 |
| CC1CC(C)CN(CC(=O)Nc2ccc(S(N)(=O)=O)cc2)C1 (stereo not given) | 0 |
| COc1ccc(C2/C(=C(/O)c3cnn(-c4ccccc4)c3C)C(=O)C(=O)N2CCN(C)C)cc1OC (stereo not given) | 3 |
| COc1cccc(C=Nc2ccc3c(c2)OCCO3)c1O | 3 |
| CCc1ccccc1OCCCCCNCCO | 3 |
| CCCNC(=O)c1ccccc1NC(=O)CN(c1ccccc1OCC)S(C)(=O)=O | 0 |
| CCCCn1c(CN2CCN(c3ccccc3)CC2)nc2c1c(=O)n(C)c(=O)n2C | 0 |
| CSc1nnc2c3ccccc3n(Cc3ccccc3)c2n1 | 7 |
